Results published in ChEMBL document CHEMBL3433997, “St. Jude Leishmania screening dataset” (2016).

Molecular target: Glucose transporter (Leishmania mexicana) (UniProt O61059)
Experiment: ST_JUDE_LEISH: Cytotoxicity at 2uM final concentration against transgenic Leishmania Mexicana promastigotes LmGT2 that are glucose transport deficient and complemented with the L. Mexicana glucose transporter 2. Activity is measured by DNA content using SYBR green in vitro
Assay type: functional

Question: How did the inhibition turn out when `COc1cc(Cc2cnc(N)nc2N)cc(OC(C)C)c1OC` was run?
Answer: Its inhibition is -0.54%.

Question: Which inhibition does the source give for `COC1CCC(C(=O)Nc2ccc(-c3cccc(-c4nc5cc(C(F)(F)F)ccc5[nH]4)c3)cc2)CC1` (stereo not given) here?
Answer: Its inhibition is 0.65%.

Question: For `COc1cc(CNC[C@@H](O)[C@H](Cc2ccccc2)NC(=O)c2cc(C3CCCC3)cc(N3CCCC3=O)c2)cc(OC)c1`, which inhibition is on record?
Answer: Its inhibition is -1.06%.

Question: Which inhibition does the source give for `CC(=NNC(S)=NCc1ccco1)c1ccccn1` here?
Answer: Its inhibition is 1.16%.

Question: `COc1ccc(NC(=O)c2ccc(Br)c(C)c2)cc1N1CCN(CCCc2c[nH]c3ccccc23)CC1` was tested. Which inhibition did it give?
Answer: Its inhibition is -0.4%.

Question: For `S=C(NN=Cc1ccccn1)NC1CC2C=CC1C2` (stereo not given), which inhibition is on record?
Answer: The inhibition was -1.49%.

Question: Which inhibition does the source give for `Cc1[nH]c(C)c(-c2ccc(Oc3ccc(Cl)cc3)cc2)c(=O)c1Cl` here?
Answer: Its inhibition is 1.25%.

Question: How did the inhibition turn out when `Cc1ccc(NC(=O)c2ccc(N3CCN(c4ccncc4)CC3)cc2)cc1F` was run?
Answer: The inhibition was 82.4%.

Question: With `COc1ccc(Nc2nccc(-c3ccc(NC(=O)c4cc5cc(F)ccc5[nH]4)cc3)n2)cc1` as the compound, how does the inhibition read?
Answer: Its inhibition is -1.37%.

Question: With `CCNc1cc(C(=O)N[C@@H](Cc2ccccc2)[C@H](O)CNC(C)(C)CSCC(C)C)cc(N2CCCC2=O)c1` as the compound, how does the inhibition read?
Answer: Its inhibition is -1.53%.

Question: `Cc1cc(CNCCCCCCNCc2ccc(Cl)cc2)ccc1O` was tested. Which inhibition did it give?
Answer: Its inhibition is 9.18%.

Question: With `CCCOc1cccc(C(=O)N[C@@H](Cc2ccccc2)[C@H](O)CNCc2ccccc2OC)c1` as the compound, how does the inhibition read?
Answer: The inhibition was 4.75%.

Question: Which inhibition does the source give for `Cc1ccc2cc(NC(=O)c3cccc(C(=O)Nc4ccc5nc(C)ccc5c4)n3)ccc2n1` here?
Answer: Its inhibition is 11.6%.

Question: With `CCCc1cc(Cc2cnc(N)nc2N)ccc1OCCCCCC(=O)OCC` as the compound, how does the inhibition read?
Answer: Its inhibition is -2.01%.

Question: With `CCCCCCCC1CC(CC(=O)Nc2ccnc3ccc(OC)cc23)CN1C(=O)OC(C)(C)C` (stereo not given) as the compound, how does the inhibition read?
Answer: Its inhibition is 3.12%.

Question: `O=C(Nc1ccc(-c2csc(-c3nc4ccccc4[nH]3)c2)cc1)Nc1ccc(Cl)c(Cl)c1` was tested. Which inhibition did it give?
Answer: Its inhibition is -1.48%.

Question: Which inhibition does the source give for `COc1ccc(-c2ccc(S(=O)(=O)Nc3cc4c(cc3OC(C)C)CCNCC4)cc2)cc1` here?
Answer: Its inhibition is -2.37%.

Question: With `CCCCCCCc1c(C)nc2ccccc2c1O` as the compound, how does the inhibition read?
Answer: Its inhibition is 2.82%.

Question: Which inhibition does the source give for `COc1ccc(N2CCN(CCCCNC(=O)c3ccc(NC(=O)c4ccc(C(F)(F)F)cc4)cc3)CC2)c(OC)c1` here?
Answer: The inhibition was 9.19%.

Question: For `Cc1cc(N[C@@H](CC(C)C)C(=O)NCc2cccs2)nc(Nc2ccccc2)n1`, which inhibition is on record?
Answer: Its inhibition is 2.84%.

Question: With `CCN(CC)CCCN(C(=O)Nc1cc(F)cc(F)c1)c1nc(-c2ccc(F)cc2)cs1` as the compound, how does the inhibition read?
Answer: Its inhibition is 1.69%.

Question: `O=C(N[C@@H](CC1CCCCC1)C(=O)NCc1cccc2ccccc12)c1ccc(O)c(-c2ccc(Cl)c(Cl)c2)c1` was tested. Which inhibition did it give?
Answer: Its inhibition is 2.22%.

Question: For `CN(Cc1ccccc1)C(=O)CCNS(=O)(=O)c1cc(Br)cnc1N`, which inhibition is on record?
Answer: Its inhibition is 6.07%.

Question: Which inhibition does the source give for `COc1ccc(C(=O)CCC(=O)N(Cc2ccc(-c3ccc(CNCCc4ccc(S(C)(=O)=O)cc4)cn3)cc2)C(C)CN(C)C)cc1F` (stereo not given) here?
Answer: The inhibition was 2.85%.

Question: With `CCOc1c(OC)ccc2c1CCN(CCN1CCC(CNC(=O)c3ccc(-c4ccc(C(F)(F)F)cc4)cc3)CC1)C2` as the compound, how does the inhibition read?
Answer: Its inhibition is 0.24%.

Question: `Cc1ccccc1C1CCN(C2CCC(NC(=O)c3cc4cc(C(C)C)ccc4[nH]3)CC2)CC1` (stereo not given) was tested. Which inhibition did it give?
Answer: The inhibition was 1.43%.

Question: `COc1ccc2nccc([C@@H](O)CN3CCC(NC(=O)Cc4cccc5c(Br)cccc45)CC3)c2c1` was tested. Which inhibition did it give?
Answer: Its inhibition is 10.9%.

Question: How did the inhibition turn out when `COc1ccc(CNC2Cc3ccccc3C2)cc1-c1ccc(S(=O)(=O)NCc2cccnc2)s1` was run?
Answer: The inhibition was 0.3%.

Question: `CC(C)CNCc1cccc(-c2ccc(CNC3CCN(Cc4ccccc4)CC3)cc2)c1` was tested. Which inhibition did it give?
Answer: Its inhibition is 4.78%.

Question: For `CC1(C)NC(N)=NC(=N)N1OCc1ccc(-c2ccccc2)cc1`, which inhibition is on record?
Answer: The inhibition was 3.79%.

Question: How did the inhibition turn out when `COc1cc2nc(NCCn3nc(C)cc3C)nc(NCCc3ccccc3)c2cc1OC` was run?
Answer: The inhibition was 1.08%.

Question: `Cc1sc2nc(CSc3ccccc3)nc(N3CCN(CC(=O)N4CCCC4)CC3)c2c1C` was tested. Which inhibition did it give?
Answer: Its inhibition is 1.41%.

Question: `COc1cc2nc(-c3ccccc3)nc(N3CCN(C(=O)c4ccco4)CC3)c2cc1OC` was tested. Which inhibition did it give?
Answer: Its inhibition is 7.06%.

Question: `O=C(NC1CCCC1)c1ccc(N2CCC(NCc3cc4cc(Cl)ccc4[nH]3)CC2)cc1` was tested. Which inhibition did it give?
Answer: Its inhibition is 2.98%.

Question: With `CC1CCN(Cc2ccc(NC(=O)c3cc4ccc5cccnc5c4[nH]3)cc2)CC1` as the compound, how does the inhibition read?
Answer: The inhibition was 7.77%.

Question: For `CCN1CCN(c2cc(C)c3cc(NC(=O)c4ccc(N(CC)CC)cc4)ccc3n2)CC1`, which inhibition is on record?
Answer: Its inhibition is -3.38%.

Question: How did the inhibition turn out when `CC(=O)c1cccc(NC(=O)c2ccc(Cl)c(S(=O)(=O)N3CCc4ccccc43)c2)c1` was run?
Answer: Its inhibition is 12%.

Question: With `CN1CCN(CC(=O)Nc2cccc(-c3ccc(-c4nc5cc(F)ccc5[nH]4)cc3)c2)CC1` as the compound, how does the inhibition read?
Answer: Its inhibition is 3%.

Question: Which inhibition does the source give for `Cc1cc(NC(=O)NCCN2CCC(NC(=O)c3cccc(Br)c3)C2)c2ccccc2n1` (stereo not given) here?
Answer: The inhibition was 2.62%.

Question: `Cc1sc2ccc(Cl)cc2c1S(=O)(=O)Nc1ccc2nccc(N3CC(C)NC(C)C3)c2c1` (stereo not given) was tested. Which inhibition did it give?
Answer: Its inhibition is 6.32%.
